{"source": "PubChem BioAssay (NCI)", "note": "The panel holds about 79,000 compounds, 15% with a hit somewhere; the sample as a whole holds those more often. Active and inactive are the calls of the source. Rule as the data show it: active = growth inhibition above about 70%; inactive = the rest."}
{"assay": "NCI Yeast Anticancer Drug Screen. Data for the rad50 strain (AID 155);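 also: 0% = growth of vehicle-only cultures of the same strain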", "conditions": "S. cerevisiae rad50 strain growth inhibition; at 50.0 µM; active compounds read high", "description": "Growth inhibition of yeast strains with defined genetic alterations is measured as a screen for potential anti-cancer activity. Selected strains with alterations in DNA damage repair or cell cycle control were exposed to compounds and growth inhibition was measured relative to vehicle treated controls. The strain used in this assay is rad50"}
{"smiles": "NC(=O)c1ccc(S(=O)(=NS(=O)(=O)c2ccccc2)c2ccc(C(N)=O)cc2)cc1", "growth inhibition": "4.2% (inactive)"}
{"smiles": "Cc1ccc(S(=O)(=O)OCOS(=O)(=O)c2ccc(C)cc2)cc1", "growth inhibition": "23.1% (inactive)"}
{"smiles": "Nc1ncnc2c1ncn2C1CC(O)C(COP(=O)(O)O)O1", "note": "(stereo not given)", "growth inhibition": "0.15% (inactive)"}
{"smiles": "CCOC(=O)c1c(C(=O)Nc2ccccc2)c(-c2ccccc2)n(NC(N)=O)c1C", "growth inhibition": "5.25% (inactive)"}
{"smiles": "CC(=O)OC/C=C1/CC[C@H]2[C@@H]3CCC4=CC(=O)CC[C@]4(C)[C@H]3[C@@H](O)C[C@]12C", "growth inhibition": "26.4% (inactive)"}
{"smiles": "COc1ccc(/C=C/[n+]2ccccc2)cc1OC", "growth inhibition": "-1.45% (inactive)"}
{"smiles": "O=C(Oc1ccccc1)C(c1ccccc1)c1ccccc1", "growth inhibition": "-9.95% (inactive)"}
{"smiles": "Oc1ccc2c(c1)OCC(O)(c1ccccc1O)C2", "note": "(stereo not given)", "growth inhibition": "23.8% (inactive)"}
{"smiles": "N#Cc1cccc(C2SCc3nc4ccccc4n32)c1", "note": "(stereo not given)", "growth inhibition": "-1.1% (inactive)"}
{"smiles": "Cc1nc2sccn2c1C(=O)NC(=O)Nc1ccc(Cl)cc1", "growth inhibition": "0.35% (inactive)"}
{"smiles": "COCCCOC(=O)COc1ccccc1", "growth inhibition": "-11.3% (inactive)"}
{"smiles": "CC(NC(=O)NCCCl)C1CC1", "note": "(stereo not given)", "growth inhibition": "-2.1% (inactive)"}
{"smiles": "COc1nc2ccccc2nc1OC", "growth inhibition": "-14.1% (inactive)"}
{"smiles": "Nc1ccc(S(=O)(=O)Nc2ccccn2)cc1", "growth inhibition": "-2.2% (inactive)"}
{"smiles": "Cc1onc(-c2ccccc2)c1NC(=O)OC(C)c1cccnc1", "note": "(stereo not given)", "growth inhibition": "-6.3% (inactive)"}
{"smiles": "CC(=O)OCC1OC(n2nnc3c(=O)n(C)c(=O)[nH]c32)C(OC(C)=O)C(OC(C)=O)C1OC(C)=O", "note": "(stereo not given)", "growth inhibition": "9.45% (inactive)"}
{"smiles": "CC(C)(C)NC(=O)Oc1ccc(Br)cc1Br", "growth inhibition": "-1.5% (inactive)"}
{"smiles": "CCOC(=O)CCC(=O)C(=O)OCC", "growth inhibition": "13.1% (inactive)"}
{"smiles": "CC(NC(=O)C(C)(C)C)c1ccc(-c2ccccc2)cc1", "note": "(stereo not given)", "growth inhibition": "11.8% (inactive)"}
{"smiles": "O=C1CCCC1CC(CN1CCOCC1)Sc1nnnn1-c1ccccc1", "note": "(stereo not given)", "growth inhibition": "6.55% (inactive)"}
{"smiles": "O=C(c1no[n+]([O-])c1C(=O)c1csc2ccccc12)c1csc2ccccc12", "growth inhibition": "-9.7% (inactive)"}
{"smiles": "CCOC(=O)C1=C(NC(=O)C(c2ccccc2)c2ccccc2)OCC1", "growth inhibition": "4.7% (inactive)"}
{"smiles": "C(=C(c1ccccc1)c1ccccc1)N1CCOCC1", "growth inhibition": "-2.3% (inactive)"}
{"smiles": "NNC(=O)CSc1ncnc2nc[nH]c12", "growth inhibition": "1.3% (inactive)"}
{"smiles": "O=C(Oc1ccc2c(c1)CCN2C(=O)c1cc2c(cc1[N+](=O)[O-])OCO2)c1ccc2c(c1)OCO2", "growth inhibition": "17.4% (inactive)"}
{"smiles": "CCC1CCC(OC(=O)Nc2cccc3ccccc23)CC1", "note": "(stereo not given)", "growth inhibition": "12.2% (inactive)"}
{"smiles": "CCCCCCCCCCCC(=O)N(CCOC(=O)c1ccccc1)CCc1ccccc1", "growth inhibition": "32.6% (inactive)"}
{"smiles": "CC(=O)c1c2c(cc3c1CC1(C3)Cc3cc4c(c(C(C)=O)c3C1)CCC4)CCC2", "growth inhibition": "-21.5% (inactive)"}
{"smiles": "COc1cccc(Cc2c3cc(OC)ccc3cc[n+]2C)c1", "growth inhibition": "33.3% (inactive)"}
{"smiles": "CC(C)(CO)NC(=O)c1cccs1", "growth inhibition": "14.8% (inactive)"}
{"smiles": "CCCCN(CCCC)c1c([N+](=O)[O-])c(=O)nc2ccccn12", "growth inhibition": "21.1% (inactive)"}
{"smiles": "CC(OC(=O)CC(c1ccccc1)N1CCCCC1)c1ccccc1", "note": "(stereo not given)", "growth inhibition": "64.7% (inactive)"}
{"smiles": "NS(=O)(=O)c1ccc(NC(=O)Nc2ccccc2F)cc1", "growth inhibition": "-3.35% (inactive)"}
{"smiles": "CC(=N\\N=C(N)N)/C(N=Nc1ccc(S(N)(=O)=O)cc1)=N\\N=C(N)N", "growth inhibition": "-0.75% (inactive)"}
{"smiles": "CCOC(=O)/C(=C\\c1ccc(OCc2ccccc2)c(OC)c1)C(=O)c1ccccc1", "growth inhibition": "15.6% (inactive)"}
{"smiles": "CCC(C(=O)c1cccs1)C(O)(C(F)(F)F)C(F)(F)F", "note": "(stereo not given)", "growth inhibition": "-13.8% (inactive)"}
{"smiles": "CCCCCCCCCCCCCCCCCN(C)C(=O)OCC", "growth inhibition": "23.1% (inactive)"}
{"smiles": "CC(=O)C1CN(C)CCC1=O", "note": "(stereo not given)", "growth inhibition": "-20% (inactive)"}
{"smiles": "COC(=O)C(C)C1Sc2ccccc2NC1=O", "note": "(stereo not given)", "growth inhibition": "4.6% (inactive)"}
{"smiles": "O=C(O)c1ccc(OCCOc2ccccc2)c(Cl)c1", "growth inhibition": "31% (inactive)"}
